The list is not random: actives were taken first. Their share in the collection is about 3.1%.
RAD52 inh = RAD52 DNA annealing inhibitors, primary screen, biochemical, FRET, single point, set 2; AID 651710, 2012; DNA repair protein RAD52 homolog (Homo sapiens), P43351; 0.46% of 360,000 active; inhibition, % at 18.7 µM; recombinant RAD52 DNA annealing, FRET fluorescence;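 active means every replicate showing at least 50% inhibition; inconclusive means mean inhibition at least 50% but not in every replicate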
Target sequence (P43351 whole entry, looked up): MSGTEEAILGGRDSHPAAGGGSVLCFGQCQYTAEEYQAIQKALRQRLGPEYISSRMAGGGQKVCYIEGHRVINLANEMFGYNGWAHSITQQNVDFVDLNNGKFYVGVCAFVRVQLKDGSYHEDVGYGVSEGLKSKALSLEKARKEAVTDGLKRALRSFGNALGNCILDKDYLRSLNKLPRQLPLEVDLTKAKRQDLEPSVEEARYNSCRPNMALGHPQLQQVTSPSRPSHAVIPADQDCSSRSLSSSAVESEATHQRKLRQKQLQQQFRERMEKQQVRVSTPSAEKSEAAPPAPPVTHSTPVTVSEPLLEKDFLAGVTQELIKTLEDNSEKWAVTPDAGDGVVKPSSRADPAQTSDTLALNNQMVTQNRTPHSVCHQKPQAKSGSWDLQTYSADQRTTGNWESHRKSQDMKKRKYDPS
INS-1E GSIS act = GLuc luminescence reporter in INS-1E cells, primary screen for activators of glucose-dependent secretion of insulin; INS-1E GLuc reporter insulin secretion, 2-3 h; activation, % at 16.6 µM; 0.61% of 370,000 active;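 active means lowest replicate activation of at least 40%, so every replicate reaches that level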
dFosB act-1 = activators of delta FosB homodimer, primary screen, biochemical, fluorescence polarization, TAMRA-CDK5 oligo, single point; Protein FosB (Mus musculus), P13346; purified delta FosB; percent of positive-control signal above neutral wells; activation, % at 25 µM; 0.99% of 340,000 active; AID 493131, 2011;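 active means mean activation above about 17%, with every replicate also reaching it, limit read from the data, passing the limit was not always enough; inconclusive means only one of the two conditions met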
Target sequence (P13346 whole entry, looked up): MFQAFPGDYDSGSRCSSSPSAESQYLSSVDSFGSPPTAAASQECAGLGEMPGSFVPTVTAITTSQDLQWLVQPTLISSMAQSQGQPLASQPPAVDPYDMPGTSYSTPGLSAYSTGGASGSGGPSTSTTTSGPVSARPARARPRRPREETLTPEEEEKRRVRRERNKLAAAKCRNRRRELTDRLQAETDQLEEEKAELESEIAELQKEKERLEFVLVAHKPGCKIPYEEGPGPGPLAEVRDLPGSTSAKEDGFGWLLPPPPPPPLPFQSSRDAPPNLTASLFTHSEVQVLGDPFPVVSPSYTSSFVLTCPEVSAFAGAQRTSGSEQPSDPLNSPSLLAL
MLL AF4-AF9 inh = inhibitors of AF4 peptide binding to AF9, primary screen, biochemical, AlphaScreen, biotin-AF4 peptide, FLAG-AF9, single point | inhibition, % at 10 µM | AID 651704, 2012 | Protein AF-9 (Homo sapiens), P42568 | 0.47% of 350,000 active;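 active means every replicate reaching a set inhibition limit, whatever the replicate mean, cut at about 25% in these data; inconclusive means mean inhibition reaches that limit but some replicates miss it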
DENV2 CPE rescue = inhibitors of DENV2 cytopathic effect, primary screen, cell-based, plate reader, single concentration; DENV2-infected cells, cytopathic effect rescue; CPE inhibition, % at 9.99 µM; 1.7% of 350,000 active; AID 651640, 2012; in the data active means CPE inhibition above about 20%, passing the limit was not always enough; inconclusive means no clear call, values can overlap the other calls; tested in BHK-21 cells
RAD54 branch = inhibitors of human RAD54 branch migration, primary screen, biochemical, fluorescence, single point; DNA repair and recombination protein RAD54-like (Homo sapiens), Q92698; RAD54 Holliday junction branch migration, FAM/BHQ fluorescence; inhibition, % at 10.4 µM; 0.14% of 360,000 active; AID 602329, 2012;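 active means mean normalized replicate activity at least 40 and at least half of replicates scoring 40 or more; inconclusive means only one of the two criteria met; inactive means mean below 40 and under half of replicates reaching 40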;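 further: inhibitors cause a drop in the FAM fluorescence signal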
dFosB act-2 = activators of mouse delta FosB DNA binding, confirmation, biochemical, fluorescence polarization, TAMRA-CDK5 oligo, cherry-picked samples. shares compounds with dFosB act-1. purified delta FosB; normalised: neutral wells 0, positive control 100. activation, % at 24.9 µM. 2,400 tested, under 10 active. AID 588690, 2011;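 active means highest replicate activation at or above 34% and every replicate reaching that threshold; inconclusive means meets only one of the two criteria; inactive means meets neither criterion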;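 further: higher polarization means more probe DNA bound by delta FosB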
Large screens that a line does not name were inactive (follow-up assays come after a bar, where shown).

Cc1cccc(C(=O)N/N=C2\CS(=O)(=O)N(C)c3ccsc32)c1	dFosB act-1 26 (no result: DENV2 CPE rescue) | dFosB act-2 inactive
CC(=O)Nc1ccccc1-c1nc2ccccc2nc1OCC(=O)c1ccc2ccccc2c1	dFosB act-1 30.4 (no result: RAD52 inh, MLL AF4-AF9 inh, DENV2 CPE rescue) | dFosB act-2 inactive
COc1ccc2c3c(n(C)c2c1)[C@@H](CO)N(C(=O)CC1CC1)CC31CCN(C(=O)NC(C)C)CC1	none (no result: dFosB act-1, RAD54 branch)
COc1ccc(/C=N/NC(=O)c2ccco2)cc1COc1ccc(F)cc1	dFosB act-1 75 | dFosB act-2 inactive
N#Cc1ccc(NC(=O)c2cc(-c3cccs3)on2)cc1	dFosB act-1 22, DENV2 CPE rescue inconclusive (no result: RAD54 branch) | dFosB act-2 inactive
CCOc1ccc(C2C(C(=O)Nc3ccc(F)cc3)=C(C)Nc3nc(CCCO)nn32)cc1 (stereo not drawn)	none
CO[C@@H](C(=O)N(C)C[C@@H]1OCc2ccccc2-c2ccccc2C(=O)N([C@@H](C)CO)C[C@H]1C)c1ccccc1	none (no result: dFosB act-1)
CNC[C@@H]1Oc2cc(C3=CCCC3)ccc2S(=O)(=O)N([C@@H](C)CO)C[C@H]1C	none (no result: RAD52 inh, dFosB act-1, MLL AF4-AF9 inh, DENV2 CPE rescue, RAD54 branch)
COc1ccc(S(=O)(=O)Nc2ccc3c(c2)C(=O)N([C@@H](C)CO)C[C@@H](C)[C@H](CN(C)S(=O)(=O)c2cccs2)OCCCC[C@@H](C)O3)cc1	none (no result: dFosB act-1)
COc1ccc(C#Cc2ccc([C@H]3[C@H](CO)N4CCCCN(C(=O)Nc5ccc(F)cc5)C[C@@H]34)cc2)cc1	none (no result: dFosB act-1)
CNc1nc(N/N=C/c2cc3c(cc2[N+](=O)[O-])OCO3)nc(Nc2ccccc2)n1	dFosB act-1 55.4 (no result: RAD54 branch) | dFosB act-2 inactive
Cc1ccc2c(C)c(C(=O)Nc3ccc(S(N)(=O)=O)cc3)oc2c1C	dFosB act-1 48 | dFosB act-2 inactive
COc1ccc2c3c(n(C)c2c1)[C@@H](CO)N(Cc1ccccc1F)CC31CN(C(C)=O)C1	none (no result: dFosB act-1, RAD54 branch)
O=C(NCC[C@@H]1CC[C@@H](NS(=O)(=O)c2ccccc2)[C@H](CO)O1)c1cc(Cl)cc(Cl)c1	none (no result: dFosB act-1)
COc1ccc(-c2sc3ccccc3c2C#CC2(O)CCCCC2)cc1	none
Cc1cc(SCC(=O)N/N=C/c2cccnc2)nc2c(C)cccc12	dFosB act-1 67.2 (no result: RAD54 branch) | dFosB act-2 inactive
NC(=O)c1nc[nH]c1C(=O)Nc1cccc(NC(=O)c2cccc(C(F)(F)F)c2)c1	dFosB act-1 27.4 | dFosB act-2 inactive
Cc1ccc2occ(/C=N/NC(=O)c3ccc(O)cc3)c(=O)c2c1	dFosB act-1 52 | dFosB act-2 inactive
Clc1cccc(-c2ccnc3nc(-n4cccc4)nn23)c1	dFosB act-1 37 (no result: RAD52 inh, MLL AF4-AF9 inh, DENV2 CPE rescue, RAD54 branch) | dFosB act-2 inactive
COc1cc(OC)c(/C=N/NC(=O)c2ccc(NC(C)=O)cc2)cc1Br	dFosB act-1 28 (no result: RAD54 branch) | dFosB act-2 inactive
NS(=O)(=O)c1ccc(NC(=O)c2cccc(N3C(=O)c4ccccc4C3=O)c2)cc1	dFosB act-1 111 | dFosB act-2 inactive
C[C@@H]1CCCCO[C@@H](CN(C)C(=O)Nc2ccc3c(c2)OCO3)[C@H](C)CN([C@@H](C)CO)C(=O)c2cc(N(C)C)ccc2O1	none (no result: RAD52 inh, dFosB act-1, MLL AF4-AF9 inh, DENV2 CPE rescue, RAD54 branch)
CO[C@H]1CN(C)C(=O)c2cc(NS(=O)(=O)c3cn(C)cn3)ccc2OC[C@@H](C)N(Cc2cccc(F)c2)C[C@H]1C	none (no result: dFosB act-1)
O=S(=O)(c1ccccc1)[C@@]1(c2ccccc2)C[C@@H]2ON=C(c3cccc(Br)c3)[C@@H]2C1	none (no result: DENV2 CPE rescue)
COc1ccc(C(CNC(=O)c2oc3ccc(Cl)cc3c2C)N2CCCCC2)cc1 (stereo not drawn)	dFosB act-1 23 | dFosB act-2 inactive
CO[C@H]1CN(C)C(=O)c2cc(NS(=O)(=O)CC(F)(F)F)ccc2OC[C@H](C)NC[C@H]1C	none (no result: dFosB act-1)
O=C(C[C@H]1C=C[C@H](NC(=O)c2ccccc2)[C@H](CO)O1)Nc1ccc(-c2ccccc2)cc1	none (no result: dFosB act-1)
Cc1noc(C)c1NC(=O)Nc1cccc2c1O[C@@H](CN(C)S(=O)(=O)c1cccs1)[C@@H](C)CN([C@@H](C)CO)C2=O	none (no result: dFosB act-1)
O=C(Cc1ccc(-n2c(=O)c3sccc3n(CC(=O)Nc3ccccc3F)c2=O)cc1)NCc1ccco1	dFosB act-1 52 (no result: RAD54 branch) | dFosB act-2 inactive
O=C(Cn1c(=O)n(-c2ccc(F)cc2)c(=O)c2sccc21)NC1CCCCC1	dFosB act-1 31 | dFosB act-2 inactive
CCc1c(C)c(C#N)c2nc3ccccc3n2c1NCCN(C)C	dFosB act-1 20.9 (no result: RAD52 inh, MLL AF4-AF9 inh, DENV2 CPE rescue, RAD54 branch) | dFosB act-2 inactive
COc1cccc(NC(=S)NC(=O)/C=C/c2ccc(F)cc2)c1	dFosB act-1 34 | dFosB act-2 inactive
CC(SC(C)C(=O)NN=Cc1cccc(F)c1)C(=O)NN=Cc1cccc(F)c1 (stereo not drawn)	dFosB act-1 28.0 | dFosB act-2 inactive
CCCCn1c(CN2C(=O)c3ccccc3C2=O)nc2ccccc2c1=O	dFosB act-1 30 (no result: RAD52 inh, MLL AF4-AF9 inh, DENV2 CPE rescue) | dFosB act-2 inactive
O=C(N/N=C/c1ccc(OC(=O)c2cccs2)cc1)c1cccc(F)c1	dFosB act-1 61 | dFosB act-2 inactive
Cc1ccc(NC(=O)COC(=O)c2cccc(N3C(=O)c4ccccc4C3=O)c2)cc1	dFosB act-1 50 | dFosB act-2 inactive
Cc1cccc(OCC(=O)N/N=C\C=C\c2ccc3c(c2)OCO3)c1C	dFosB act-1 38 (no result: RAD52 inh, INS-1E GSIS act, MLL AF4-AF9 inh, DENV2 CPE rescue) | dFosB act-2 inactive
COc1ccc(C(=O)Nc2ccc(/C(C)=N/NC(=O)c3ccncc3)cc2)cc1	dFosB act-1 40 | dFosB act-2 inactive
CNC[C@@H]1OCCCC[C@@H](C)Oc2ccc(NS(C)(=O)=O)cc2C(=O)N([C@@H](C)CO)C[C@@H]1C	none (no result: dFosB act-1)
Cc1ccc(S(=O)(=O)Nc2ccc3c(c2)CC(=O)N([C@@H](C)CO)C[C@H](C)[C@@H](CN(C)S(=O)(=O)c2ccc(F)cc2)O3)cc1	none (no result: RAD52 inh, dFosB act-1, MLL AF4-AF9 inh)
CCn1c(SCC(=O)N2c3ccccc3Sc3ccccc32)nnc1-c1ccco1	none (no result: MLL AF4-AF9 inh, DENV2 CPE rescue)
O=C(NCc1cccc(F)c1)[C@@H]1[C@@H](CO)[C@@H]2Cn3c(cccc3=O)[C@H]1N2	none (no result: dFosB act-1)
O=C(CN1C(=O)S/C(=C\c2ccc(Cl)cc2)C1=O)NC1C=CS(=O)(=O)C1 (stereo not drawn)	dFosB act-1 20.2 | dFosB act-2 inactive
COc1ccc(S(=O)(=O)Nc2cccc3c2O[C@H](CN(C)Cc2ccc(C(=O)O)cc2)[C@H](C)CN([C@H](C)CO)C3=O)cc1	none (no result: RAD52 inh, dFosB act-1, MLL AF4-AF9 inh, DENV2 CPE rescue, RAD54 branch)
C[C@H]1CN([C@@H](C)CO)C(=O)c2cc(NS(=O)(=O)c3cn(C)cn3)ccc2O[C@H]1CN(C)S(C)(=O)=O	none (no result: dFosB act-1)
